Shown are actives, neighbours in structure and some others; about 2.1% of the full set was active somewhere.
FUS yeast rescue: qHTS for Suppressors of FUS Proteinopathy: Primary screen using FUS-linked yeast assay | S. cerevisiae FUS-expressing, growth rescue, OD600, 24 h | Potency, µM (series often up to 76.6 µM), most hits filed as activators | actives 0.24% (n = 390,000);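 also: plate controls were DMSO vehicle for no effect and reference control for full effect; nearly all actives have a fitted effect of over 55% in size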
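Cultures pregrown in 2.5% raffinose medium are shifted to minimal medium containing 2% galactose to express toxic FUS. Compounds are tested at several concentrations. After 24hr at 30C, growth is quantified at 600 nm absorbance.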
Abeta yeast res: qHTS for compounds that reverse cellular toxicity of Amyloid beta (A-beta) peptide in yeast: Primary Screen; yeast expressing A-beta42, growth rescue, OD600, 48 h; response scale: 0% DMSO, 100% iron-clioquinol control; Potency, µM (highest dose often 46.1 µM), hits mostly activators; actives 0.063% (n = 410,000); also: nearly all actives have a fitted effect of over 55% in size
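Yeast growth medium received pinned compounds, then yeast cells expressing toxic A-beta were added; plates incubated at 30 C for 48 hr. Growth read as absorbance at 600 nm, normalized to DMSO and equimolar FeCl3 plus clioquinol controls.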
aSyn yeast inh: qHTS of alpha-syn Inhibitors; Potency, µM (series often up to 46.1 µM), for inactives: top-dose growth rescue (activation), hits mostly activators; Yeast expressing alpha-synuclein, growth rescue, BacTiter-Glo, 24 h; AID 652106, 2013; actives 0.14% (n = 370,000); also: % of control where 0% means no effect; nearly all actives have a fitted effect of over 65% in size
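Readout is rescue of growth in alpha-synuclein-expressing yeast, so inhibitors of toxicity appear as activators. Growth after 24 hr at 30 deg C in galactose medium is quantified by luminescence.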
TDP-43 yeast inh: qHTS of TDP-43 Inhibitors. TDP-43 expressing yeast growth rescue, BacTiter-Glo, 24 h. actives 1.8% (n = 410,000). Potency, µM (series often up to 46.1 µM), without a hit: at the top dose growth rescue (activation), usual class: activators; also: % of control where 0% means no effect; nearly all actives have a fitted effect of over 50% in size
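In this qHTS, compounds that restore growth of yeast expressing TDP-43 appear as activators. Cells (OD600=0.02, galactose medium, raffinose-pregrown) are incubated with compound 24 hr at 30 deg C and growth is quantified by BacTiter-Glo.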
Starred values were filed as active, the others as inactive; i = inactive; ? = inconclusive; . = not tested or not shown; [ ] = another dose, or the depositor's remark. Calls follow the shape of the dose curve; as a rule, active = well fitted curve in the direction sought with a large enough effect; inconclusive = small, poorly fitted or top-dose-only effect, or another doubt; inactive = no such curve, though single readings can be large; an effect the other way counts as inactive or inconclusive. Potency is read from the fitted curve at half-maximal effect.

SMILES | FUS yeast rescue | Abeta yeast res | aSyn yeast inh | TDP-43 yeast inh
Cc1cc2nc(C3CCCN(C(=S)Nc4ccccc4C)C3)[nH]c2cc1C (stereo unspecified) | i | i | 9% | -19%
CC(=O)Nc1cccc(C(=O)OCC(=O)c2ccc(S(=O)(=O)N3CCCCC3)cc2)c1 | i | i | -8% | 16%
O=S(=O)(N=C(NS(=O)(=O)c1ccc(Cl)cc1)c1ccccc1)c1ccc(Cl)cc1 | i | i | -2% | 11µM*
CC(C)(C)c1ccc(C(=O)NCCc2csc(-c3ccc(Cl)cc3)n2)cc1 | i | i | . | 17%
Cc1cccc(C(=O)NC(=S)NNC(=O)Cc2ccccc2)c1 | ? | i | -21% | -71%
Cc1csc2nc(-c3cccc(NC(=O)c4ccccc4Cl)c3)cn12 | ? | i | -11% | 20µM*
CCS(=O)(=O)N1Cc2ccccc2CC1C(=O)Nc1nnc(SCc2c(Cl)cccc2Cl)s1 (stereo unspecified) | . | i | 4% | 18%
C=CCOc1c(Br)cc(CNc2ccc(NC(=O)CCC)cc2)cc1OCC | i | ? | 2% | ?
O=C(NC(=S)N1CCN(c2c(Cl)cccc2[N+](=O)[O-])CC1)c1cccs1 | . | i | 20% | ?
CC(=O)NC1=C(NC2CCS(=O)(=O)C2)C(=O)c2ccccc2C1=O (stereo unspecified) | . | i | -8% | 25µM*
CC(=O)c1cccc(NC(=O)c2ccc([N+](=O)[O-])o2)c1 | i | i | -27% | ?
Cc1ccc(Cl)cc1-n1ncc2c(NCCc3ccccc3)ncnc21 | i | i | . | 22µM*
COC(=O)c1cc(NC(=O)c2cc(C(C)(C)C)nn2Cc2ccc(F)cc2)ccc1N1CCOCC1 | ? | i | 2% | 4%
CCOc1ccccc1/C=N/OCC(=O)NCc1ccc(F)cc1 | i | i | 2% | 22µM*
COC(=O)[C@]12CCCCC=C1N(Cc1ccc3c(c1)OCO3)C(=O)[C@H](CC(=O)NCc1cccc(C(F)(F)F)c1)C2 | i | i | 1% | 21%
COc1cc(/C=C/C(=O)c2ccc3c(c2)OCCO3)cc(Br)c1OCC(=O)N(C)C | ? | i | 11% | 25µM*
Cc1ccc(C(=O)N/C(=C\c2ccco2)C(=O)N2CCCCC2)cc1 | i | i | -1% | -4%
COC(=O)c1ccccc1NC(=O)CCC(=O)N1CC(C)Sc2ccccc21 (stereo unspecified) | i | i | . | 18µM*
CN(C)S(=O)(=O)n1cc(/C=C(\NC(=O)c2ccccc2)C(=O)NCCCn2ccnc2)c2ccccc21 | i | i | 0% | 2%
COc1ccc(Cl)cc1NC(=S)NCCSc1ccc(C)cc1 | . | i | -6% | 22µM*
Cc1ccccc1NC(=S)NC(=O)C1CCCCC1 | i | ? | 0% | 25%
COc1cc(-c2coc3c(C(=O)NCc4ccc(OC)c(OC)c4)cccc23)ccc1O | i | i | ? | 14µM*
O=C(Nc1ccccc1)c1cc(C2CCCN(C(=O)C/C=C/c3ccccc3)C2)on1 (stereo unspecified) | ? | i | -4% | 22µM*
CC(C)(C)Nc1nc(Cl)nc(Nc2ccccc2)n1 | i | i | 1% | 28µM*
CCCc1ccc(C2=Nn3c(nnc3C(C)C)SC2)cc1 | ? | i | -19% | 15%
SMILES | FUS yeast rescue | Abeta yeast res | aSyn yeast inh | TDP-43 yeast inh
CCOC(=O)c1ccc(S(=O)(=O)NCC(c2ccc(N(C)C)cc2)c2c[nH]c3ccccc23)cc1 (stereo unspecified) | ? | i | -2% | 3.2µM*
CCCNC(=O)c1cc2c3ccccc3n(C)c2s1 | i | i | 0% | 14µM*
O=C(N/N=C\c1cc(Br)cs1)C1COc2ccccc2O1 (stereo unspecified) | i | ? | 14% | 35µM*
O=C1CCc2cc(NS(=O)(=O)c3ccc(Br)cc3)cc3c2N1CC3 | i | i | 3.2µM* | 8%
COc1ccccc1C(=O)NNC(=S)NC(=O)c1cc(OC)c(OC)c(OC)c1 | i | 6.3µM* | ? | 10µM*
Cc1cc(C)c(C)c(S(=O)(=O)N2CCC(C(=O)N3CCN(c4ccc(F)cc4)CC3)CC2)c1C | i | i | 8% | ?
COc1ccc(-c2cc3ccccc3[nH]2)cc1 | i | i | -10% | 1%
O=C(/C=C/c1ccc2c(c1)OCO2)c1ccco1 | . | i | 10% | 16µM*
Oc1ccc(N=Nc2ccc3c(c2)OCCO3)c2cccnc12 | i | ? | 20µM* | ?
C[C@H]1CN([C@@H](C)CO)S(=O)(=O)c2ccc(C#CC(C)(C)O)cc2O[C@H]1CN(C)Cc1ccccc1 | i | i | -3% | 3%
Cc1ccc2[nH]c(-c3cccc(F)c3)cc(=O)c2c1 | i | i | 7% | 19%
COc1cc(S(=O)(=O)N2CCN(C(=O)c3ccco3)CC2)c(OC)cc1C | i | i | 0% | 2%
CCN1C(=O)[C@@H]2[C@@H](c3ccc(-c4ccc(Cl)c(Cl)c4)cc3)N3CCC[C@@]3(C(=O)OC)[C@@H]2C1=O | 20µM* | i | 2% | 14%
COc1ccccc1-c1oc2ccccc2c1C#CC(C)(C)O | i | i | 5% | 16µM*
CCOc1ccc(N2C(=O)c3ccccc3C2O)cc1 (stereo unspecified) | i | i | -6% | 25%
CC(=O)/C(N=Nc1nc2c([nH]1)c(=O)n(C)c(=O)n2C)=C(\C)O | 2.2µM* | i | -9% | -19%
COc1cc(/C=N/N2CCOCC2)ccc1OCc1ccccc1 | i | i | -8% | -13%[9.22 µM]
Clc1ccc(-c2nnc(CSc3nnc(-c4cccs4)n3Cc3ccccc3)o2)cc1 | ? | i | ? | 18µM*
C[C@]12c3[nH]c4ccc(Cl)cc4c3CCN1C(=O)[C@@H](CC(=O)NCc1cccc(C(F)(F)F)c1)C[C@@H]2C(=O)N1CCOCC1 | ? | i | 1% | 18%
CC(C)C(C)NC(=O)CN1C(=O)NC2(CCc3ccccc3C2)C1=O (stereo unspecified) | i | i | -1% | -10%
CN1/C(=C\C(=O)c2cncc(Br)c2)C(C)(C)c2ccccc21 | i | i | 13% | 13µM*
O=C(NN1CCOCC1)c1cc(-c2cccs2)nc2ccccc12 | i | i | 4% | 22%
c1ccc(-c2csc(Nc3ccc4c(c3)OCO4)n2)cc1 | i | i | -1% | 14µM*
O=C(COC(=O)CSc1ccc([N+](=O)[O-])cc1)NCC1CCCO1 (stereo unspecified) | i | i | -6% | 2%
Cc1c(C(C)(C)O)[nH]c2ccc(C(F)(F)F)cc12 | i | 18µM* | 5% | 35µM*
SMILES | FUS yeast rescue | Abeta yeast res | aSyn yeast inh | TDP-43 yeast inh
Fc1ccc2[nH]c3c(Cl)ncnc3c2c1 | i | i | 10% | ?
Cc1cn([C@H]2C[C@H](O)[C@@H](CNC(=O)[C@H]3CCC(=O)N3)O2)c(=O)[nH]c1=O | i | i | 1% | 5%
O=c1c2c3c(sc2nc2n1CCCS2)CCCC3 | i | i | 0% | 18µM*
CCc1cccc(NC(=O)Cn2c(=O)n(CC3CCC(C(=O)NC)CC3)c(=O)c3sccc32)c1 (stereo unspecified) | i | i | . | 0%
COc1ccc(-n2c(-c3cnccn3)n[nH]c2=S)cc1 | i | i | 3.5µM* | -19%
CC(C)c1cc(-c2cc(C(=O)NCc3ccccc3)on2)nc(NCC2CC2)n1 | i | i | ? | 16µM*
CCN1/C(=C(\O)c2ccccc2)C(=O)c2ccccc2S1(=O)=O | i | i | 4µM* | ?
COc1ccc(NC(=O)Nc2cc(C)nn2-c2ccccc2)cc1 | i | . | . | .

High-throughput results (PubChem)
